Results from PubChem BioAssay (NCI).
About 79,000 compounds went through this panel and 15% of them were active in at least one assay; those are over-represented in the sample as a whole. Unmarked numbers belong to inactive results. Calls of active or inactive are those of the source. Rule as the data show it: active = growth inhibition above about 70%; inactive = the rest.

Assay: NCI Yeast Anticancer Drug Screen. Data for the rad50 strain (AID 155);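 also: 0% = growth of vehicle-only cultures of the same strain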
Conditions: S. cerevisiae rad50 strain growth inhibition; at 50.0 µM; active compounds read high
Summary of the method: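 Inhibition values express reduced yeast growth in compound-treated cultures relative to vehicle-treated controls.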

SMILES	growth inhibition
Cc1ccc2c(c1)CC1(C2)Cc2ccc(C)cc2C1=O (stereo not given)	25.4%
NC1=CC(=O)c2ccccc2C1=O	94.5% (active)
CCCCC(CC(=O)O)c1ccc(Cl)cc1 (stereo not given)	57.5%
OCCOCCO[P+]1(OCCOCCO)n2c3ccc2C(c2ccccc2)=C2C=CC(=N2)C(c2ccccc2)=c2ccc(n21)=C(c1ccccc1)C1=NC(=C3c2ccccc2)C=C1	91.3% (active)
Clc1ccc2[nH]c(-c3ccccc3)c(-c3ccccn3)c2c1	96.2% (active)
COc1cc(NS(C)(=O)=O)ccc1Nc1c2ccccc2nc2ccccc12	83.5% (active)
COC1/C=C/OC2(C)Oc3c(C)c(O)c4c(c3C2=O)C(=O)C=C(NC(=O)/C(C)=C\C=C\C(C)C(OC=O)C(C)C(O)C(C)C(OC(C)=O)C1C)C4=O (stereo not given)	47%
COc1ccc(CN(C)c2c(C)ccc3ccccc23)cc1	5.3%
CCOC(=O)c1c(-c2ccccc2)csc1NC(=O)CBr	99.1% (active)
Nc1nc2nc(I)[nH]c2c(=O)[nH]1	4.8%
CC(CN(CC(=O)O)CC(=O)O)N(CC(=O)O)CC(=O)O.[Cl][Pd][Cl] (stereo not given)	88.3% (active)
COC(=O)c1nc(=S)[nH]c(C(=O)OC)c1C(=O)c1ccc2ccccc2c1	94.5% (active)
O=C(Nc1ccccc1)OCCc1ccc(Br)cc1	13.2%
O=C(CCN1CCCCC1)/C(=C\c1ccc(Cl)cc1)c1ccccc1	99% (active)
FC(F)(F)c1nc(S)cc(=S)[nH]1	-21.2%
CCCCC(=O)N/N=C/c1ccc([N+](=O)[O-])s1	97% (active)
CSC(=S)N/N=C(\C)c1nccnc1C	98.7% (active)
CC(=O)Oc1cc2c(cc1OC(C)=O)OCC(c1ccccc1)C2 (stereo not given)	69.3%
O=Cc1ccc(O)c2ccccc12	63.2%
CC(=O)N(C1=C(Cl)C(=O)c2ccccc2C1=O)c1ccc(Cl)cc1	97.8% (active)

SMILES	growth inhibition
Cn1c2c(c3ccccc31)CCN1C[C@@H]3CCCC[C@H]3C[C@@H]21	65%
CCOc1ncc(Cl)c(OCC)n1	-25.4%
C=C1C(=O)OC2C1CC1OC2C(C)CCC/C(C)=C\CCC1(C)O (stereo not given)	92.5% (active)
CCCCN(CCCC)CCC(O)(c1ccc(OC)c2ccccc12)C(O)(CCN(CCCC)CCCC)c1ccc(OC)c2ccccc12 (stereo not given)	99.2% (active)
CS/C(N)=N/NC(=O)CCC(=O)Nc1cc(Cl)c(Cl)cc1Cl	24.7%
COc1ccc(OC)c(N=Nc2c(C)[nH]n(C(N)=S)c2=O)c1	79.3% (active)
O=C(CC(=O)c1ccccc1)CC1(O)CCCCC1	61.1%
Nc1ccc2ccccc2c1Cc1c(O)ccc2ccccc12	99.2% (active)
CC[n+]1c(/C=C/c2cc(C(=O)OC)n3c2sc2ccccc23)sc2ccccc21	99% (active)
O=CNc1ccc2c(c1)Cc1cc(NC=O)ccc1-2	91% (active)
O=C1CC(c2ccccc2)C(=O)N2C(=O)CC(c3ccccc3)C(=O)N12 (stereo not given)	42.2%
CN1CCN(CCOC(=O)N2c3ccccc3Sc3ccccc32)CC1	9.45%
COc1nc(Nc2ccc(/C=C/c3ccc(Nc4nc(OC)nc(N(CCO)CCO)n4)cc3S(=O)(=O)O)c(S(=O)(=O)O)c2)nc(N(CCO)CCO)n1	14.2%
NNC(=O)NN=C(c1ccccc1)c1ccccc1	1.5%
CCOC(=O)C(Br)C(Br)c1cccc([N+](=O)[O-])c1 (stereo not given)	99.7% (active)
CCCCCCC(O)C(CO)CCCCC (stereo not given)	98% (active)
Oc1c(Br)c(Br)c(O)c(Br)c1Br	98.9% (active)
CC(=O)n1nc2c(c1CC(C)C)C(=O)C(Nc1ccccc1)=CC2=O	77% (active)
CC(C)(CCBr)[N+](=O)[O-]	0.55%
Nc1ccccc1SCc1csc(-c2ccc(Cl)cc2)n1	97.9% (active)
